The results in this text go back to PubChem BioAssay (NCATS).

Records with an inconclusive call do not appear. Entries that show only a call come without a potency. Values without a mark were called inactive. The source made the active and inactive calls. Calls come from the whole dose curve; as a rule, active = well fitted inhibition curve with a large enough effect; inconclusive = small, poorly fitted or top-dose-only effect; inactive = no such curve, though single readings can be large or run the other way. Where a SMILES comes first, the peptide text is derived from it. [ ]: non-standard residue; d: D form. PhLac = O=C(O)[CH](O)Cc1ccccc1; NMeV = CN[CH](C(=O)O)C(C)C
Potency is the fitted concentration of half-maximal effect.

This assay can be described thus: Primary fluorescence-based thiol-reactive (MSTI) qHTS assay for identification of artifact compounds. (AID 1845221).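 For activity change, negative = thiol reactive: thiol-reactive compounds lower the probe fluorescence signal.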 Note: nearly all actives have a fitted effect of over 65% in size. Conditions: MSTI thiol-reactivity probe, 1 h; series mostly up to 53.8 µM. In a few lines:
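Probe: MSTI 4 uM, PBS pH 7.4, 2% DMSO. Incubation 1 h, RT, light-protected. Readout fluorescence 525/598 nm.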
Background: Quantitative high-throughput screening tests each substance at several concentrations.
As for `O=C(O[C@@H]1O[C@H](CO)[C@@H](O)[C@H](O)[C@H]1O)c1c(O)cc(O)cc1/C=C/c1ccccc1`, the Potency is 7.33 µM (active). On the same count and under the same terms, as for `C[C@@H]1CC[C@]2(C(=O)O)CC[C@]3(C(=O)O)C(=CCC4[C@@]5(C)CC[C@H](O[C@@H]6O[C@@H](C)[C@H](O[C@@H]7O[C@H](CO)[C@@H](O)[C@H](O)[C@H]7O)[C@@H](O)[C@H]6O)C(C)(C)C5CC[C@]43C)C2[C@H]1C` (stereo not given in full), the entry is “inactive”. In the case of `COC1C=C([C@@H]2CC=C3[C@@]4(C)C(CC[C@]32C)[C@@]2(C)C=CC(=O)C(C)(C)C2C[C@H]4OC(C)=O)C(=O)O1` (stereo not given in full), the Potency result was “inactive”. The same measure, in the same setting: as for `Cc1cc(Nc2ncc(Cl)c(Nc3ccccc3S(=O)(=O)C(C)C)n2)c(OC(C)C)cc1C1CCNCC1`, the entry is “inactive”; as for `CN1CC[C@@H](NC(=O)Nc2ccc(C#N)cc2)C[C@@H]1c1nc2ccccc2[nH]1`, “inactive”.

In the case of `O=C(/C=C/c1ccc(O)cc1)OCC1=C[C@@H](O)[C@@H]2C=CO[C@@H](O[C@@H]3O[C@H](CO)[C@@H](O)[C@H](O)[C@H]3O)[C@H]12`, the Potency is 5.82 µM (active).

Take `C1CCN2CC3C[C@@H](CN4CCCC[C@@H]34)[C@H]2C1`: the Potency result is “inactive”. Same read-out and setting: as for `C=C1CC[C@@H]2[C@](C)(CO[C@@H]3O[C@H](CO)[C@@H](O)[C@H](O)[C@H]3O)CCC[C@@]2(C)[C@@H]1CCC1=CCOC1=O`, the entry is “inactive”. Same read-out and setting: the entry for `CC1(C)NC2N(C1=O)c1ccccc1C2(O)CC(C(=O)O)n1cnc2ccccc2c1=O` (stereo not given) is “inactive”. With `C=CC(C)(O)CC/C=C(\C)C(=O)OCC1OC(OC2CCC3(C)C(CCC4(C)C3CC=C3C5CC(C)(C)C(O)CC5(C(=O)O)CCC34C)C2(C)C)C(O)C(OC2OC(CO)C(O)C(OC3OC(CO)C(O)C(OC4OC(COC5OC(CO)C(O)C(O)C5O)C(O)C(O)C4O)C3O)C2O)C1O` (stereo not given), the activity change, negative = thiol reactive was 67.6% [at 11.5 µM]. As for `CC(=O)N1CCN(NC(=O)c2ccc(F)cc2)CC1`, the Potency result was “inactive”. On the same count and under the same terms, the entry for `C=CC1(C)C=C2C(O)CC3C(C)(C(=O)O)CCCC3(C)C2CC1` (stereo not given) is “inactive”; for `CCNC(=O)[C@H]1O[C@H](n2cnc3c(NCC(c4ccccc4)c4ccccc4)nc(C(=O)NCCNC(=O)NC4CCN(c5ccccn5)CC4)nc32)[C@H](O)[C@@H]1O` it is “inactive”; for `CC(C)C(C(=O)N1CCCC1C(=O)O)N(C)C(=O)C(O)Cc1ccccc1` (stereo not given) (H-[PhLac]-[NMeV]-Pro-OH; configuration not given here) it is “inactive”. As to `CC(=O)OC1C=C(C(=O)O)C2(CO)CCC(C)C(C)(CCc3ccoc3)C2C1` (stereo not given), the Potency result is “inactive”.

As to `C/C=C(\C)C(=O)O[C@@H]1CC2[C@@H](CC=C3C[C@@H](O[C@H]4C[C@H](OC)[C@H](O[C@H]5C[C@H](OC)[C@H](O[C@H]6C[C@H](OC)[C@H](O[C@H]7C[C@@H](OC)[C@H](O[C@@H]8O[C@H](CO)[C@@H](O)[C@H](O)[C@H]8O)[C@@H](C)O7)[C@@H](C)O6)[C@@H](C)O5)[C@@H](C)O4)CC[C@@]32C)[C@@]2(O)CC[C@H](C(C)=O)[C@@]12C` (stereo not given in full), the activity change, negative = thiol reactive was 10.3% [at 11.5 µM].

In the case of `CC1(CO)CC2C(O)C(=O)C3(CO)CC3(C)C2C1` (stereo not given), the Potency result was “inactive”. Same read-out and setting: as for `CCC(C)(O)C(O)C(=O)OCc1ccc(O[C@@H]2O[C@H](CO)[C@@H](O)[C@H](O)[C@H]2O)c(OC)c1` (stereo not given in full), the entry is “inactive”; as for `N#Cc1ccnc(N2C(=O)CC[C@H]2C(=O)N(c2cncc(F)c2)[C@H](C(=O)NC2CC(F)(F)C2)c2ccccc2Cl)c1`, “inactive”; as for `C=C(C)[C@H]1C[C@@H](O)C(=C)CC[C@@H](O)C(=C)[C@@H](O)C1`, 11.9 µM (active). The same measure, in the same setting: the entry for `C=C1CC[C@@H]2[C@](C)(CC[C@H](O)[C@@]2(C)CCC=C(C)C)[C@@H]1Cc1c[nH]c2ccccc12` is “inactive”. Take `Cc1ccc(C(=O)Nc2ccc(Oc3cc4cnn(C)c4cc3-c3cn[nH]c3)c(F)c2)c(=O)n1-c1ccc(F)cc1`: the Potency result is “inactive”.

Turning to `c1ccc(Cc2ncc3c(n2)CCNCC3)cc1`, the Potency result was “inactive”. For the compound `C[C@@H]1C[C@H]2[C@@H]3CCC4=CC(=O)C=C[C@]4(C)[C@@]3(F)[C@@H](O)C[C@]2(C)[C@@]1(O)C(=O)COP(=O)(O)O`, the Potency entry was “inactive”. Take `COC(=O)C1C(CC(C)=O)C=CC(O)C12Oc1cc(C)cc(O)c1C2=O` (stereo not given): the Potency is 5.85 µM (active). On the same count and under the same terms, the entry for `CC1(C)CC[C@]2(C(=O)O)CC[C@]3(C)C(=CCC4[C@@]5(C)CC[C@H](O[C@@H]6O[C@H](C(=O)O)[C@@H](O)[C@H](O)[C@H]6O)C(C)(CO)C5CC[C@]43C)C2C1` (stereo not given in full) is “inactive”; for `CC1CCC2C(C)(C)C(O)CCC2(C)C12Cc1c(O)cc3c(c1O2)C(N)=NC3` (stereo not given) it is “inactive”. On to `C[C@@H]1CC[C@]2(C)C3(C)CC[C@@]2(OC3=O)[C@@]12C[C@H](c1ccoc1)OC2=O`, for which the Potency entry is “inactive”. On the same count and under the same terms, as for `COC(=O)C1=COC(OC2OC(CO)C(O)C(O)C2O)C2C1CC(OC(=O)C(O)CC(=O)O)C2C` (stereo not given), the figure is 13 µM (active); as for `C=CC1C(O[C@@H]2O[C@H](CO)[C@@H](O)[C@H](O)[C@H]2O)OC=C(C(=O)OC)C1Cc1nccc2c1[nH]c1ccccc12` (stereo not given in full), “inactive”. As for `C=C1C2(CCC(=O)OC2(C)C)CC(OC(=O)/C(C)=C/C)C2(C)C13OC14C(=O)OC(C)(C(=O)C12C(=O)OC4C)C3OC(C)=O` (stereo not given), the Potency entry is “inactive”. Consider `C=C[C@@]1(C)CC(=O)C2[C@](C)(O1)[C@@H](OC(C)=O)[C@@H](O)[C@H]1C(C)(C)CCC[C@]21C` (stereo not given in full), for which the activity change, negative = thiol reactive is 58.5% [at 11.5 µM]. The same measure, in the same setting: as for `C=CC(C)(O)CC/C=C(\C)C(=O)OC1CC2(C(=O)O)CCC3(C)C(=CCC4C5(C)CCC(OC6OC(COC7OCC(O)C(O)C7O)C(O)C(OC7OCC(O)C(O)C7O)C6OC6OC(CO)C(O)C(O)C6OC6OCC(O)C(O)C6O)C(C)(C)C5CCC43C)C2CC1(C)C` (stereo not given), the figure is 122% [at 11.5 µM].

Turning to `COC1=CC(=O)O[C@@H](CCc2ccccc2)[C@@H]1O`, the Potency result is “inactive”. With `C[C@@H]1O[C@@H](O[C@H]2[C@H](OC(=O)C34CCC(C)(C)CC3C3=CCC5C6(C)CC(O)C(O[C@@H]7O[C@H](CO)[C@@H](O)[C@H](O)[C@H]7O)C(C)(C(=O)O)C6CCC5(C)C3(CO)CC4)O[C@H](C)[C@H](O)[C@@H]2O)[C@H](O)[C@H](O)[C@H]1O[C@@H]1OC[C@@H](O)[C@H](O)[C@H]1O` (stereo not given in full), the activity change, negative = thiol reactive was 89.3% [at 11.5 µM]. Regarding `C=C1CC23CCC4[C@@](C)(CCC[C@@]4(C)C(=O)O)C2CCC1C3` (stereo not given in full), the Potency entry is “inactive”. Regarding `CC1(C)CC2C3=CCC4C5(C)CCC(OC6OC(CO)C(O)C(OC7OC(CO)C(O)C(OC8OC(CO)C(O)C(OC9OC(COC%10OC(CO)C(O)C(O)C%10O)C(O)C(O)C9O)C8O)C7O)C6O)C(C)(C)C5CCC4(C)C3(C)CCC2(C(=O)O)CC1O` (stereo not given), the activity change, negative = thiol reactive is 31.3% [at 11.5 µM]. Take `C=C(C)[C@@H]1CC[C@](C)(O)[C@@H](OC(=O)c2ccccc2)C1`: the Potency result is “inactive”. On the same count and under the same terms, the entry for `COC(=O)C1=CO[C@@H](O[C@@H]2O[C@H](CO[C@@H]3O[C@H](COC(=O)/C=C/c4ccc(O)cc4)[C@@H](O)[C@H](O)[C@H]3O)[C@@H](O)[C@H](O)[C@H]2O)[C@@H]2C(CO)=CC[C@H]12` is “inactive”.

For the compound `COc1cc([C@@H]2Oc3c(OC)cc(CCCO)cc3[C@@H]2CO[C@@H]2O[C@H](CO)[C@@H](O)[C@H](O)[C@H]2O)ccc1O`, the Potency is 4.12 µM (active).
